The values below come from PubChem BioAssay (NCI).

The structures appear in SMILES notation. Several values for one entry are separate records, joined by “and”; a condition that tells them apart may be missing. Equal values may be shown once. This is part of a sample that, as a whole, favours compounds with a hit. Of some 83,000 tested, about 20% had one in any assay.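 A percent growth of 40 corresponds to 60% growth inhibition; 0 means no net growth; -100 means all cells died. Active threshold: below 10.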 Activity calls are given as the source filed them. Where a SMILES comes first, the peptide text is derived from it.

The test system of this assay is SW-620 colon. The assay is described as follows: NCI-60 one-dose screen, 48 h (100 = growth as untreated, 0 = no growth, -100 = all killed). As to conditions: 10 µM unless noted. The method, then:
Growth inhibition of the SW-620 human tumor cell line is measured as a screen for anti-cancer activity. Cells are grown in 96 well plates and exposed to the test compound for 48 hours. Compounds are tested at a single concentration, which is 10^-5 M for most compounds. The reported endpoint is percent growth (GI% or GIPRCNT), where numbers from 0 - 100% represent growth inhibition, and numbers from -100% - 0 represent cell death. For example, a value of 40 represents 60% growth inhibition. A value of 0 means no net growth occurred over the course of the experiment. A value of -40 indicates 40% of cells at the beginning of the experiment died by the end of the experiment. A value of -100 means all cells are dead at the end of the experiment.
NCI-60 Human Tumor Cell Lines Screen was performed using the standard one-dose NCI protocol, which is described in more detail at https://dtp.cancer.gov/discovery_development/nci-60/default.htm.
Compounds with GIPRCNT values below 10 were considered active. Activity score was based on GIPRCNT using the following formula: […]
Score is 0 for GIPRCNT values of 100 or above, 50 for GIPRCNT values of 0, and 100 for GIPRCNT values of -100.
With `N#CC(C#N)N=Nc1cc(Cl)ccc1Cl`, the growth was 104% (inactive).

For `CCCCCCCCCCNC(=O)CI`, the growth is -33.9% (active).

In the case of `O=C1C=C(Nc2ccccc2)c2ccccc2C1=O`, the growth is 31.5% (inactive) and 94% (inactive).

With `C#CCOC(=O)Nc1ccccc1`, the growth is 105% (inactive).

Take `COc1ccc(C(=O)CC(c2ccccc2)C(C#N)c2ccccc2)cc1` (stereo not given): the growth was 91.1% (inactive).

Consider `O=C(CO)C(O)C(O)C(O)C(O)CO` (stereo not given), for which the growth was 105% (inactive) and 100% (inactive).

In the case of `O=C(O)CCCl`, the growth was 105% (inactive).

Turning to `CC(C)(O)C(=O)O`, the growth was 110% (inactive).

As to `COc1ccc(N/C=C/C2=[N+](C)c3ccccc3C2(C)C)c(OC)c1`, the growth was 92.7% (inactive).

With `CCCCNc1ccc(Nc2ccccc2)cc1`, the growth is 84.3% (inactive).

Regarding `O=C(Cc1ccccc1)c1ccc(O)c(Cl)c1`, the growth is 22.1% (inactive).

Consider `Oc1ccc(Cc2ccccc2Cl)c(O)c1`, for which the growth was 97.1% (inactive).

`NC(Cc1c[nH]c2ccccc12)C(=O)O` (stereo not given): the growth was 111% (inactive) and 95.9% (inactive).

With `c1ccc2c(c1)OC1OC2Oc2ccccc21`, the growth is 96.9% (inactive).

In the case of `NC1CCC(C(=O)O)CC1` (stereo not given), the growth was 93.7% (inactive) and 100% (inactive).

As for `CC1CCC2(C(=O)O)CCC3(C)C(=CCC4C5(C)CCC(O)C(C)(C)C5CCC43C)C2C1C` (stereo not given), the growth is 15.2% (inactive) and 98.2% (inactive).

In the case of `N#CC(C#N)N=Nc1ccc(Cl)cc1`, the growth is 15% (inactive).

Regarding `CC(=O)OCC1OC(OC(C)=O)C(OC(C)=O)C(OC(C)=O)C1OC(C)=O` (stereo not given), the growth is 102% (inactive) and 105% (inactive).

As to `NC(Cc1ccccc1)C(=O)NC(Cc1ccccc1)C(=O)O` (stereo not drawn) (H-Phe-Phe-OH; configuration not given here), the growth is 102% (inactive) and 108% (inactive).

As for `O=C1c2c(O)ccc(O)c2C(=O)c2c(NCCNCCO)ccc(NCCNCCO)c21`, the growth is -30.8% (active) and -81.8% (active).

With `CCCCCCCCCCCCCCCCC(C(=O)O)C(O)(CC(=O)O)C(=O)O` (stereo not given), the growth is 101% (inactive) and -23.5% (active).

Regarding `NN1CCOC(c2ccccc2)C1` (stereo not given), the growth was 98% (inactive).

On to `O=C1OC(c2ccccc2)=N/C1=C\c1ccccc1`, for which the growth is 101% (inactive).

As to `Nc1nc(N)c2[nH]cnc2n1`, the growth is 85.9% (inactive).

In the case of `CC(=O)NCC(=O)c1ccc([N+](=O)[O-])cc1`, the growth was 99.5% (inactive).

As to `ClCCOCCOc1ccc(C2CCCCC2)cc1`, the growth was 110% (inactive).

Turning to `O=[N+]([O-])c1cccc(SSc2cccc([N+](=O)[O-])c2)c1`, the growth is 109% (inactive).

With `CC1CCC(C(C)C)C(NNC(N)=O)C1` (stereo not given), the growth was 98% (inactive).

Take `O=C(/C=C/c1ccccc1)c1ccccc1`: the growth was 86.6% (inactive).

On to `CC[C@H](CC[C@@H](C)[C@H]1CC[C@H]2[C@@H]3CC=C4C[C@@H](O)CC[C@]4(C)[C@H]3CC[C@]12C)C(C)C`, for which the growth is 110% (inactive) and 104% (inactive).

With `Cc1cc(-c2cc(C)c(O)c(C)c2)cc(C)c1O`, the growth was 77.4% (inactive).

As for `CN(C)c1ccc(/C=C\C(=O)c2ccccc2)cc1`, the growth was 64.2% (inactive) and 61.3% (inactive) and 66.4% (inactive).

Turning to `O=CN1CCCCC1`, the growth was 102% (inactive).

Regarding `Nc1ccc2c(O)cc(S(=O)(=O)O)cc2c1`, the growth was 94.3% (inactive) and 95.3% (inactive).

In the case of `CC(=O)Nc1ccc(S(N)(=O)=O)cc1`, the growth is 96.7% (inactive) and 104% (inactive).

`CCOC(=O)c1c(C)cc(=O)oc1C`: the growth is 110% (inactive).

As to `CN(C)CC1CCCCCC(CN(C)C)C1=O` (stereo not given), the growth is -64.3% (active).

Regarding `Cc1cc(-c2ccc(N=Nc3ccc4c(S(=O)(=O)O)cc(S(=O)(=O)O)c(N)c4c3O)c(C)c2)ccc1N=Nc1ccc2c(S(=O)(=O)O)cc(S(=O)(=O)O)c(N)c2c1O`, the growth was 110% (inactive).

As for `c1ccc(-c2nc3ccccc3s2)cc1`, the growth was 93.6% (inactive).

Take `Cc1ccc(S(=O)(=O)c2ccccc2)cc1`: the growth was 11.6% (inactive).
